Bioassay records deposited in PubChem BioAssay by National Center for Advancing Translational Sciences (NCATS).
Sfp PPTase inh – qHTS Assay for Inhibitors of Bacillus subtilis Sfp phosphopantetheinyl transferase (PPTase); 4'-phosphopantetheinyl transferase ffp (Bacillus subtilis), Q9F4F7; Biochemical Sfp PPTase activity, qHTS; Potency, µM, actives largely listed as inhibitors; actives 3.5% (n = 310,000);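 note: the enzyme is Sfp with the accession as filed and its product quenches rhodamine fluorescence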
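Reaction rates are the 30-min fluorescence difference (ex 525, em 598 nm) in wells containing 15 nM Sfp, 5 uM rhodamine-CoA and 12.5 uM BHQ-2-YbbR at pH 7.6 with 10 mM MgCl2.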
RGS12 GoLoco inh – qHTS Assay for Inhibitors of RGS12 GoLoco Motif Activity (Red Fluorophore); Guanine nucleotide-binding protein G(i) subunit alpha-1 (Homo sapiens), P63096; Potency, µM (top dose mostly 61.6 µM), most hits filed as inhibitors; Gai1:RGS12 GoLoco peptide FP, rhodamine, 10 min; actives 0.44% (n = 230,000); active = well fitted inhibition curve with a large enough effect, not every such curve was filed as active; inactive = no such curve, though single readings can be large or run the other way; note: nearly all actives have a fitted effect of over 30% in size
Target sequence (P63096 whole entry, looked up): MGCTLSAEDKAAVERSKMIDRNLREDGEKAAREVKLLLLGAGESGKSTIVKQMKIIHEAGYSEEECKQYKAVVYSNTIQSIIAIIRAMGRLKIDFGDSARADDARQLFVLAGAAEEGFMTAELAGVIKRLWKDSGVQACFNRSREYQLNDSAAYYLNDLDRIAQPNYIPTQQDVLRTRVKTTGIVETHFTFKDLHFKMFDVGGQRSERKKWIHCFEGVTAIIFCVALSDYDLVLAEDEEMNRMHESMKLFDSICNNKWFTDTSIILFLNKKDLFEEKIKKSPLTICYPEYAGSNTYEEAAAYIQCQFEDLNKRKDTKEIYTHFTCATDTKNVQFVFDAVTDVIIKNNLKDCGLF
FBPA coupling cs – qHTS Assay for Inhibitors of Fructose-1,6-bisphosphate Aldolase from Giardia Lamblia: Coupling assay counterscreen; coupling enzyme system counterscreen, AmpLite Red fluorescence; activity change, negative = inhibition, % at 58.2 µM, hits read low; actives 0.67% (n = 290,000); in the data active = activity change below about -30%
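Final compound at 57.5 uM, incubated 10 min at RT with coupling enzyme reagent (glyceraldehyde-3-phosphate), then 20 min with substrate and AmpLite Red detection. Fluorescence read at 525/598 nm; tests interference with the coupling assay, not aldolase inhibition.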
JMJD2E inh – qHTS Assay for Inhibitors of Human Jumonji Domain Containing 2E (JMJD2E) | Lysine-specific demethylase 4E (Homo sapiens), B2RXH2 | JMJD2E catalytic domain, FDH-coupled NADH fluorescence (FDH is formaldehyde dehydrogenase) | Potency, µM (top dose mostly 57.1 µM), most hits filed as inhibitors | actives 1.6% (n = 230,000); active = well fitted inhibition curve with a large enough effect, not every such curve was filed as active; inconclusive = small, poorly fitted or top-dose-only effect, or another doubt; inactive = no such curve, though single readings can be large or run the other way; note: nearly all actives have a fitted effect of over 50% in size
ALDH1A1 inh – qHTS Assay for Inhibitors of Aldehyde Dehydrogenase 1 (ALDH1A1); Potency, µM (highest dose often 75.3 µM), hits mostly inhibitors; Purified ALDH1A1, NADH fluorescence, propionaldehyde substrate; Aldehyde dehydrogenase 1A1 (Homo sapiens), P00352; actives 7.3% (n = 220,000); AID 1030, 2008; active = well fitted inhibition curve with a large enough effect, not every such curve was filed as active; inconclusive = small, poorly fitted or top-dose-only effect, or another doubt; inactive = no such curve, though single readings can be large or run the other way
NPSR antag – qHTS Assay for Antagonists of the Neuropeptide S Receptor: cAMP Signal Transduction. Q6W5P4. CHO-NPSR cells, cAMP TR-FRET, antagonist mode. Potency, µM (doses to about 38.3 µM), usual class: inhibitors. actives 1% (n = 220,000). AID 1461, 2008; note: nearly all actives have a fitted effect of over 50% in size
Large screens that a line does not name were inactive. A selection: hits, their analogues and other compounds. The true share with any hit is near 8.5%. Unless noted, calls come from the whole dose curve; as a rule, active = well fitted curve in the direction sought with a large enough effect; inconclusive = small, poorly fitted or top-dose-only effect, or another doubt; inactive = no such curve, though single readings can be large; an effect the other way counts as inactive or inconclusive.

Cc1ccc(/C=N/c2sc3c(c2C#N)CCC3)o1	Sfp PPTase inh inconclusive, JMJD2E inh inconclusive, ALDH1A1 inh 10µM
COc1cc(C(=O)CSc2nncn2C)cc(OC)c1OC	Sfp PPTase inh inconclusive, JMJD2E inh inconclusive, ALDH1A1 inh 12.6µM
CCCCn1c(=O)c2[nH]c(C34CC5CC(CC3C5)C4)nc2n(CCCO)c1=O	none (no result: JMJD2E inh, NPSR antag)
O=C(COC(=O)/C=C/c1ccc(C(F)(F)F)cc1)NCc1ccco1	none (no result: RGS12 GoLoco inh, FBPA coupling cs, JMJD2E inh, ALDH1A1 inh, NPSR antag)
COc1ccc(/C=C(\CC(=O)O)c2nc3ccccc3o2)cc1	JMJD2E inh inconclusive
CCN(CC)c1ccc(NC(=O)c2cnccn2)cc1S(=O)(=O)Nc1ccc(OC)cc1	none
COc1cc2c(cc1NC(=O)CSc1nnc(Cc3cccs3)n1C)oc1ccccc12	ALDH1A1 inh 14µM
CCOC(=O)c1ccc(NC(=O)CN2CCN(CCN=CC3=C(O)CC(C)(C)CC3=O)CC2)cc1	ALDH1A1 inh inconclusive
O=c1cc(-c2ccccc2)oc2cc(O)c(O)cc12	JMJD2E inh 28.2µM (no result: NPSR antag)
Cc1ccc(-n2ncc3c2CC(C)(C)CC3NC(=O)CCc2ccc(=O)[nH]n2)cc1 (stereo not drawn)	Sfp PPTase inh inconclusive (no result: RGS12 GoLoco inh, JMJD2E inh, ALDH1A1 inh, NPSR antag)
COc1ccc(CNC(=O)COC(=O)CCC2CCCCC2)cc1	ALDH1A1 inh 5.62µM (no result: RGS12 GoLoco inh)
CCOC(=O)N1CCN(C(=O)c2ccc3c(c2)N=C(C)c2cc(Cl)ccc2S3)CC1	none (no result: RGS12 GoLoco inh, JMJD2E inh, ALDH1A1 inh, NPSR antag)
CN/N=C(\Cc1nc2ccccc2[nH]1)c1ccc([N+](=O)[O-])cc1	Sfp PPTase inh 22µM, JMJD2E inh inconclusive, ALDH1A1 inh 20µM
COc1ccccc1-c1cc(C(=O)Nc2cccnc2Cl)no1	none (no result: RGS12 GoLoco inh, JMJD2E inh, ALDH1A1 inh, NPSR antag)
Cn1c(=S)c2[nH]c(SCCN3CCCC3)nc2n(C)c1=O	Sfp PPTase inh 40µM, JMJD2E inh inconclusive
O=C(Nc1ccc(F)cc1)c1cc2ccccc2o1	none (no result: RGS12 GoLoco inh, JMJD2E inh, ALDH1A1 inh, NPSR antag)
CCOC(=O)C1CCCN(C2CC(=O)N(c3ccc(N4C(=O)CC(N5CCCC(C(=O)OCC)C5)C4=O)cc3)C2=O)C1 (stereo not drawn)	ALDH1A1 inh 3.16µM
CC(C)c1nc(SCC(=O)NC2CCCC2)c2c(=O)n(C)c(=O)n(C)c2n1	none (no result: RGS12 GoLoco inh, FBPA coupling cs, JMJD2E inh, ALDH1A1 inh, NPSR antag)
Cc1ccc(S(=O)(=O)Nc2cccc(-c3cn4ccsc4n3)c2)cc1	ALDH1A1 inh 16µM
CC(Sc1nnc(NC2CCCCC2)s1)C(=O)Nc1ccc2c(c1)C(=O)c1ccccc1C2=O (stereo not drawn)	ALDH1A1 inh 25.1µM
O=C(O)/C=C\c1ccc(O)c(O)c1	Sfp PPTase inh 35µM, JMJD2E inh 11µM (no result: NPSR antag)
CCN(c1ccc(OC)cc1)S(=O)(=O)N1CCCC(C(=O)NCc2cccc(C)c2)C1 (stereo not drawn)	none (no result: RGS12 GoLoco inh, JMJD2E inh, ALDH1A1 inh, NPSR antag)
COc1ccc(C(C(=O)NC2CCCC2)N(C(=O)c2csnn2)C2CCCC2)cc1 (stereo not drawn)	none (no result: RGS12 GoLoco inh, JMJD2E inh, ALDH1A1 inh, NPSR antag)
CNC(=O)CCCCCNS(=O)(=O)c1ccc(C)cc1	none
COc1cccc(NC(=O)CSc2nnc(NC(=O)c3ccco3)s2)c1	none (no result: RGS12 GoLoco inh, FBPA coupling cs, JMJD2E inh, ALDH1A1 inh, NPSR antag)
CC(=O)N1CCc2c(sc(NC(=O)C3CC3)c2-c2nc3ccccc3s2)C1	Sfp PPTase inh 45µM, JMJD2E inh inconclusive, ALDH1A1 inh inconclusive
S=c1[nH]nc(-c2ccc3ccccc3n2)n1-c1ccc2ncccc2c1	Sfp PPTase inh inconclusive
COc1ccccc1CN(C)C(=O)c1ccc2c(c1)NC(=O)CS2	none
O=C(CONS(=O)(=O)c1ccc(Cl)cc1)NCCNc1ncc(C(F)(F)F)cc1Cl	ALDH1A1 inh 13µM
Cc1onc(-c2c(Cl)cccc2Cl)c1NC(=O)N(C)N	none (no result: ALDH1A1 inh)
